For one experiment, the system named is C33A. Put plainly: Primary qHTS to identify gynecologic anti-cancer compounds using libraries of approved drugs and bioactive compounds (AID 1345084). Note: nearly all actives have a fitted effect of over 55% in size. Note: potency is the fitted concentration of half-maximal effect. The note with it: Gynecologic cancer cell panel viability, ATPlite luminescence, 48 h; series mostly up to 57.5 µM. A digest of the protocol:
(§1)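 Cytotoxicity screen measuring ATP content by luciferase luminescence. Each compound is applied at five concentrations for 48 h at 37 C with 5% CO2.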

The subject of a further experiment is CAOV3. The description is as above. The note with it: Gynecologic cancer cell panel viability, ATPlite luminescence, 48 h; series mostly up to 57.5 µM. A digest of the protocol:
as §1
In general terms: Cellular ATP, detected with luciferase, serves as a proxy for viable cell number.

For another experiment, the system named is CASKI. The experiment is described as above. The settings on record: Gynecologic cancer cell panel viability, ATPlite luminescence, 48 h; series mostly up to 57.5 µM. Put shortly:
as §1

In another experiment the test system is Es-2. The description is as above. The note with it: Gynecologic cancer cell panel viability, ATPlite luminescence, 48 h; series mostly up to 57.5 µM. A digest of the protocol:
as §1

In another experiment the test system is HeLa. Described as above. The settings on record: Gynecologic cancer cell panel viability, ATPlite luminescence, 48 h; series mostly up to 57.5 µM. Put shortly:
as §1

The test system of a further experiment is Hek293T. The experiment is described as above. The note with it: Gynecologic cancer cell panel viability, ATPlite luminescence, 48 h, control line for the selectivity index; series mostly up to 57.5 µM. A digest of the protocol:
as §1

Another experiment deals with JEG-3. The experiment is described as above. The note with it: Gynecologic cancer cell panel viability, ATPlite luminescence, 48 h; series mostly up to 57.5 µM. Put shortly:
as §1

The subject of the next experiment is OV90. The experiment is described as above. The settings on record: Gynecologic cancer cell panel viability, ATPlite luminescence, 48 h; series mostly up to 57.5 µM. Put shortly:
as §1

The next experiment has as its system PA-1. The experiment is described as above. The note with it: Gynecologic cancer cell panel viability, ATPlite luminescence, 48 h; series mostly up to 57.5 µM. Put shortly:
as §1

The test system of a further experiment is SKOV3. Described as above. The settings on record: Gynecologic cancer cell panel viability, ATPlite luminescence, 48 h; series mostly up to 57.5 µM. A digest of the protocol:
as §1

The test system of a further experiment is Tov-21-G. The experiment is described as above. The note with it: Gynecologic cancer cell panel viability, ATPlite luminescence, 48 h; series mostly up to 57.5 µM. Put shortly: as §1
Another experiment has as its system Tov112D. Described as above. The note with it: Gynecologic cancer cell panel viability, ATPlite luminescence, 48 h; series mostly up to 57.5 µM. A digest of the protocol: as §1
A short description of experiment [1]: Drug repurposing screens with cells derived from glioblastoma tumor samples (AID 1345199). Note: % is set by controls: 0 for no effect and ±100 for the full control effect; nearly all actives have a fitted effect of over 40% in size. The settings on record: GBM patient neurospheres viability, ATP luminescence, 48 h. A digest of the protocol:
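Four patient lines of CD133+ GBM neurospheres were screened at several concentrations; hits were retested in those lines plus three slower-growing GBM lines, using 48-hour treatment and ATP-based viability.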

A short description of experiment [2]: qHTS assay to identify inhibitors of the type 1 interferon - major histocompatibility complex class I in skeletal muscle: Counter screen cell viability and HiBit confirmation (AID 1347412). Note: potency is the fitted concentration of half-maximal effect; nearly all actives have a fitted effect of over 60% in size. The settings on record: iHSKM muscle cells + IFN-b, HiBiT or CellTiter-Glo, 24 h. Put shortly:
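Duplicate plates, pinned identically: one read for HiBiT-tagged endogenous HLA-B luminescence, the other for ATP-content viability via CellTiter Glo. Cells were genome-engineered human myoblasts given 4 ng/ml IFN-b; compounds 12-pt, 1:3 from 46 uM final; 24 hr exposure.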
For orientation: In qHTS, concentration-response curves come from the screen itself.

Experiment [3] has as its target Nuclear receptor subfamily 1 group I member 2 (Rattus norvegicus) (UniProt Q9R1A7). The experiment is described as follows: qHTS assay for small molecule activators of the rat pregnane X receptor (rPXR) signaling pathway (AID 651751; call rule not given here; note: 0% is about no effect). The settings on record: rPXR reporter cells, luciferase (One-Glo), 24 h.
The mark [4] stands for this setting: at 45.9 µM (top of the series), tumour line B.
Setting [5] is: at 45.9 µM (top of the series), tumour line D.
Where [6] appears, read: at 46 µM (top of the series), tumour line A.
Setting [7] is: at 46.1 µM (top of the series), tumour line C.

The source of these data is PubChem BioAssay (NCATS).

Several values for one entry are separate records, joined by “and”; a condition that tells them apart may be missing. Identical values can stand only once. Values without a mark were called inactive. Results filed as inconclusive are left out. Activity calls are given as the source filed them. Unless noted, calls come from the whole dose curve; as a rule, active = well fitted curve in the direction sought with a large enough effect; inconclusive = small, poorly fitted or top-dose-only effect, or another doubt; inactive = no such curve, though single readings can be large; an effect the other way counts as inactive or inconclusive.

Sequence of Nuclear receptor subfamily 1 group I member 2 (Rattus norvegicus) (Q9R1A7 whole entry, looked up): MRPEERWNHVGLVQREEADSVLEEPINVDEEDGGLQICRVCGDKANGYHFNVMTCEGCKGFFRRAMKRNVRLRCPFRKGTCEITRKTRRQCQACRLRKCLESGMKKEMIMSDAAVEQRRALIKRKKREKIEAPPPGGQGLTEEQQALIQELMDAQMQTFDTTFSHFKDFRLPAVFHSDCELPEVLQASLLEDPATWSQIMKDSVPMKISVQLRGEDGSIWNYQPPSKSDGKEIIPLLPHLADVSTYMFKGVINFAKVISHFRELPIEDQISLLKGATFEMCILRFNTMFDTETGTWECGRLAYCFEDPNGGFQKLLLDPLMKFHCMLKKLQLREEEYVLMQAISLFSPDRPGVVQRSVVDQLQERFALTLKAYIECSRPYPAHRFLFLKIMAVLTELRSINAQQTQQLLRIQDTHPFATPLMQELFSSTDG

In the case of `C[N+](C)(C)CC(=O)O`, the Potency result in the experiment on C33A, in the experiment with CAOV3, with CASKI, with Es-2, in the experiment on HeLa and in the experiment with Hek293T was “inactive” each time. For the same compound, the Potency entry with JEG-3, with OV90, with PA-1, in the experiment on SKOV3, with Tov-21-G and in the experiment with Tov112D was “inactive” throughout.
Consider `CC1CCC(C(=O)N(c2cc(C#CC(C)(C)C)sc2C(=O)O)C2CCC(O)CC2)CC1` (centres undefined), for which the Potency entry with C33A, in the experiment with CAOV3, in the experiment with Es-2, in the experiment with HeLa, in the experiment on Hek293T and in the experiment with OV90 was “inactive” in each case. Besides, the Potency result in the experiment with PA-1, in the experiment with Tov-21-G and with Tov112D was “inactive” in each case.
Consider `COC[C@@H](c1ccc(C(F)(F)F)cc1)N1CCN(C2(C)CCN(C(=O)c3c(C)ncnc3C)CC2)C[C@H]1C`, for which the Potency entry in the experiment with C33A, in the experiment on CAOV3, in the experiment with CASKI, in the experiment on Es-2, with HeLa and in the experiment on Hek293T was “inactive” throughout. For the same compound, the Potency entry in the experiment with JEG-3, in the experiment with OV90, in the experiment with PA-1, in the experiment with Tov-21-G and in the experiment on Tov112D was “inactive” each time.
Regarding `COc1ccccc1N1CCN(CCCNc2cc(=O)n(C)c(=O)n2C)CC1`, the Potency result with C33A, with CAOV3, with CASKI, in the experiment with Es-2, in the experiment on HeLa and in the experiment on Hek293T was “inactive” in each case. The Potency result with JEG-3, in the experiment on OV90, in the experiment on PA-1, in the experiment on SKOV3, in the experiment with Tov-21-G and with Tov112D was “inactive” each time. Moreover, the activity, negative = cell killing was -12.1% and -4.13% in experiment [1] (setting [4]); 1.29% and -19.7% in experiment [1] (setting [5]); -30.8% in [1] (setting [6]); -17.7% and -6.4% in experiment [1] (setting [7]).
As for `CC(C)C(=O)Nc1ncc(-c2cc(C(F)F)nn2-c2c(Cl)cccc2Cl)s1`, the Potency entry with C33A, in the experiment with CAOV3, in the experiment on CASKI, with Es-2, in the experiment with Hek293T and in the experiment with JEG-3 was “inactive” throughout. The Potency result with OV90 and in the experiment on SKOV3 was “inactive” in each case.
For the compound `COCCOc1nc(-c2ccc(Cl)c(Cl)c2)n(-c2ccc(NC(=O)CCl)cc2)n1`, the Potency was 20 µM (active) with C33A; 28.2 µM (active) in the experiment on CAOV3; 11.2 µM (active) with Es-2; 5.62 µM (active) with Tov-21-G; 3.52 µM (active) in experiment [2] (HiBiT); 7.87 µM (active) in [2] (Viability). The Potency entry with HeLa and in the experiment on OV90 was “inactive” each time.
In the case of `O=C1NCC2(CCN(CCc3ccccc3)CC2)O1`, the Potency result in the experiment with C33A, in the experiment on CASKI, in the experiment with Es-2, in the experiment with HeLa, in the experiment with Hek293T and in the experiment on JEG-3 was “inactive” throughout. For the same compound, the Potency result in the experiment with OV90, in the experiment on PA-1, in the experiment with SKOV3, in the experiment on Tov-21-G and in the experiment on Tov112D was “inactive” in each case. Moreover, the values for the activity, negative = cell killing in [1] (setting [4]), in [1] (setting [5]) and in experiment [1] (setting [7]) were -4.5%, -9.33% and -12.7%, respectively.
Regarding `CCOC(=O)C1=C(N)Oc2ccc(Br)cc2C1C(C#N)C(=O)OCC` (centres undefined), the Potency entry in the experiment with C33A, with CASKI, with Es-2, with HeLa, in the experiment with Hek293T and with JEG-3 was “inactive” each time. The Potency result with OV90, in the experiment on PA-1, in the experiment with SKOV3, in the experiment on Tov-21-G and with Tov112D was “inactive” in each case.
Consider `CS(=O)c1ccc(-c2nc(-c3ccc(F)cc3)c(-c3ccncc3)[nH]2)cc1` (centres undefined), for which the Potency result with C33A, in the experiment with CASKI, in the experiment on Es-2, in the experiment with HeLa, with Hek293T and with JEG-3 was “inactive” in each case. Also, the Potency entry in the experiment on OV90, in the experiment on PA-1, in the experiment on SKOV3, with Tov-21-G and in the experiment on Tov112D was “inactive” each time.
For `CC(C)(C)OC(=O)N[C@H]1CCCCCC=C[C@@H]2C[C@@]2(C(=O)NS(=O)(=O)C2CC2)NC(=O)[C@@H]2C[C@@H](OC(=O)N3Cc4cccc(F)c4C3)CN2C1=O`, the Potency result in the experiment with C33A, in the experiment on CASKI, in the experiment with Es-2, with HeLa, in the experiment on Hek293T and in the experiment with JEG-3 was “inactive” throughout. The Potency entry in the experiment with OV90, in the experiment on PA-1, with SKOV3, with Tov-21-G and with Tov112D was “inactive” throughout.
As for `CC(C)[C@H](CO)Nc1nc(Nc2ccc(C(=O)O)c(Cl)c2)c2ncn(C(C)C)c2n1`, the Potency entry in the experiment on C33A, with CASKI, in the experiment on Es-2, with HeLa, with Hek293T and with JEG-3 was “inactive” each time. Also, the Potency result in the experiment with OV90, in the experiment on PA-1, in the experiment on SKOV3, in the experiment with Tov-21-G and with Tov112D was “inactive” each time.
Take `CCN1CCC[C@H]1CNC(=O)c1cc(S(N)(=O)=O)ccc1OC`: the Potency entry in the experiment on C33A, with CASKI, with Es-2, in the experiment with HeLa, in the experiment on Hek293T and in the experiment on JEG-3 was “inactive” throughout. For the same compound, the Potency entry with OV90, with PA-1, in the experiment on SKOV3, in the experiment with Tov-21-G and in the experiment on Tov112D was “inactive” each time. The activity, negative = cell killing is 0.712% in experiment [1] (setting [4]), -10.3% in [1] (setting [5]), -29.7% in experiment [1] (setting [6]) and 1.29% in experiment [1] (setting [7]).
As for `COc1ccc(C2CC(c3ccccc3)=NN2c2ccc(S(N)(=O)=O)cc2)cc1` (centres undefined), the Potency entry in the experiment with C33A, with CASKI, in the experiment with Es-2, in the experiment on HeLa, in the experiment on Hek293T and with JEG-3 was “inactive” each time. The Potency entry with OV90, in the experiment with PA-1, with SKOV3, in the experiment on Tov-21-G and in the experiment with Tov112D was “inactive” throughout.
With `OC[C@@H](O)[C@H](O)[C@H](O)[C@@H](O)CO`, the Potency result in the experiment on C33A, in the experiment with CASKI, in the experiment on Es-2, with HeLa, with Hek293T and in the experiment with JEG-3 was “inactive” throughout. Further, the Potency result with OV90, in the experiment on PA-1, in the experiment on SKOV3, in the experiment with Tov-21-G and with Tov112D was “inactive” throughout. Further, the activity, negative = cell killing in experiment [1] (setting [4]) is 0.357% and -12%; in [1] (setting [5]), -2.85% and -9.13%; in experiment [1] (setting [6]), -13.7% and -24.1%; in experiment [1] (setting [7]), -4.39% and -14.9%.
For the compound `O=C1NC(=O)C(c2ccccc2)(c2ccccc2)N1`, the Potency entry with C33A, with CASKI, with Es-2, in the experiment on HeLa, in the experiment with Hek293T and with JEG-3 was “inactive” in each case. Also, the Potency entry with OV90, with PA-1, in the experiment with SKOV3, with Tov-21-G and in the experiment on Tov112D was “inactive” in each case. Besides, the activity, negative = cell killing in [1] (setting [4]) is -5.12%; in experiment [1] (setting [5]), -12.9%; in experiment [1] (setting [6]), -29.6%; in experiment [1] (setting [7]) it was 10.5%. In addition, the max response in experiment [3] was -3.01% and 3.12% and 2.23%.
